This excerpt belongs to a sample that is enriched for hits.
Tgondii IFNg: blocks Toxoplasma gondii growth in the presence of IFN-gamma | actives 3.8% (n = 69,000) | Toxoplasma gondii growth in IFN-gamma-treated host cells; stronger effect = lower value | activity change, negative = inhibition, % (test concentration not listed) | AID 1259416; in the data active = activity change below about -70%, passing the limit was not always enough;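 also: host cells are HeLa cells infected with Toxoplasma gondii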
Each line names hits and unclear results; the compound was inactive in the other large screens.

NS(=O)(=O)c1ccc(NC(=O)c2ccc(-c3cc(Cl)ccc3Cl)o2)cc1	Tgondii IFNg -100
CC(C)CCNC(=O)Cn1ncc2c(N3CCCCCC3)ncnc21	none
c1cc(-c2cnn3cc(-c4ccc(N5CCNCC5)cc4)cnc23)c2cccnc2c1	Tgondii IFNg -84
CN(C)C[C@@]12COC[C@H]1CN(C(=O)N(C)C)C2	none
CC(C)Cc1cn(CC2CCCN(C(=O)C3=CC(=O)CC(C)(C)O3)C2)nn1 (stereo not drawn)	none
CCc1ccc(CCC(=O)N2CCCC3(CNC(=O)O3)C2)cc1 (stereo not drawn)	none
COc1cccc(S(=O)(=O)Nc2ccc3c(c2)C(=O)N(C)C[C@H](OC)[C@@H](C)CN(Cc2ccccc2F)[C@H](C)CO3)c1	none
O=C(c1ccn[nH]1)N1CC[C@H]2CN(Cc3ccc(Cl)cc3)S(=O)(=O)[C@@H]2CC1	Tgondii IFNg -73
CN1CCN(C(=O)C2C3CCC(O3)C2C(=O)O)CC1 (stereo not drawn)	none
O=S(=O)(C1CC1)N1CC[C@@H]2[C@H]1CCN2Cc1cccc(F)c1	none
c1csc(-c2nccn2Cc2ccccc2Cn2cccn2)c1	none
Cc1cc(NC(=O)NC(=O)c2c(F)cccc2Cl)no1	none
CC(=O)[C@H]1CCC2C3CC=C4C[C@@H](OC(=O)CCC(=O)O)CC[C@]4(C)C3CC[C@@]21C (stereo partly drawn)	none
CN(C)c1ncc(-c2ccc(N)nc2)c(C2CCN(C(=O)c3ccc(F)cc3)CC2)n1	none
Cc1ccc(-c2nc(Cn3nnc(C(=O)NCc4ccc5c(c4)OCO5)c3C)c(C)o2)cc1	none
O=c1[nH]nc(CCNc2ccccc2)n1C1CCCC1	none
CC(=O)N1C[C@H]2CCC[C@]2(COc2cccnc2)C1	none
COc1cccc(-c2ccc3c(c2)O[C@H](CN(C)Cc2cccnc2)[C@@H](C)CN([C@@H](C)CO)S3(=O)=O)c1	none
C=C1CC[C@H](O)C/C1=C/C=C1\CCC[C@]2(C)[C@@H]([C@H](C)CCCC(C)C)CC[C@@H]12	Tgondii IFNg -75
Cc1cccc(CN(Cc2ccccc2)C(=O)CCc2ccncc2)n1	none
C=CCN1C(=O)C2(NCCc3c2[nH]c2ccc(C)cc32)c2ccccc21 (stereo not drawn)	none
COCCn1cc(C(=O)NCCc2cccc(Cl)c2)c(=O)c(C(=O)N2CCCCCCC2)c1	none
COc1ccc(-c2noc(COc3cccnc3C)n2)c(OC)c1OC	none
C=CCN1C[C@H]2CN(Cc3ccc(C)s3)C[C@H]2C1=O	none
Cc1nc(CC(NC(=O)c2cc(C(C)(C)C)[nH]n2)c2ccc(Cl)cc2)cc(=O)[nH]1 (stereo not drawn)	none
CS(=O)(=O)N1CCN2CC(C(=O)O)CN(Cc3ccoc3)CC2C1 (stereo not drawn)	none
COc1cc2c(cc1CN1CCC(O)(c3ccc(F)cc3)CC1)OCO2	none
CN(Cc1cnc(-c2ccccn2)nc1)Cc1cnn(-c2ccccc2)c1	none
CCN1C(=O)N(C2Cc3ccccc3C2)C(=O)C12CCN(Cc1ccc3c(c1)CCCN3C)CC2	none
CCCc1cnc(C)nc1-c1c(F)cccc1OC	none
COc1cc(C(F)(F)F)cc(C(F)(F)F)c1C(=O)NCc1cccs1	Tgondii IFNg -81
CCN(C(C)=O)C1CCN(c2ncnc3sc4c(c23)CCNC4)C1 (stereo not drawn)	none
Cc1ccc(F)cc1NC(=O)c1c(O)c2ccccc2[nH]c1=O	none
Cc1cncc(C(=O)N2CCOCC3(CCC(Cn4cncn4)O3)C2)c1 (stereo not drawn)	none
CCc1ccc(CNC(=O)Cn2ncc3c(N4CCN(c5ccccn5)CC4)ncnc32)cc1	none
Cc1nc(-c2ccccn2)nc(N(C)c2ccccc2)c1Cl	Tgondii IFNg -101
C[C@@H]1CCCCO[C@H](CN(C)Cc2ccncc2)[C@H](C)CN([C@H](C)CO)C(=O)c2cc(NS(=O)(=O)c3ccc(Cl)cc3)ccc2O1	Tgondii IFNg -103.2
CCOCc1nn(CC2CC2)c2c1CN(Cc1cccs1)CC2	none
COc1ccc(S(=O)(=O)N2CCC(c3n[nH]c(=O)cc3-c3cc(C)no3)CC2)cc1	none
Cc1nc2c(c(N(C)C)n1)CCN(C(=O)c1cc(C(C)C)nn1C)C2	none
Cc1ccc(C(C)NC(=O)Cn2ncc3c(N4CCN(c5ccccn5)CC4)ncnc32)cc1 (stereo not drawn)	none
CCc1ccc(CNC(=O)c2nc(Nc3cccc(C)c3)c3ccccc3n2)cc1	Tgondii IFNg -98
CC(C(=O)NCCN1CCCC1)n1c2ccccc2c2cnn(C)c(=O)c21 (stereo not drawn)	none
Cc1ccc(Cl)cc1NC(=O)c1nnn(Cc2nc(-c3ccccc3)oc2C)c1C	none
CN1C(=O)C(c2ccccc2)CC12CCN(c1ncccn1)CC2 (stereo not drawn)	none
O=C(c1ccc(CO)cc1)N1CC(c2ccncc2)C1	none
O=C(NCCc1csc(-c2ccccc2)n1)C1CCN(S(=O)(=O)c2ccc(Cl)cc2)CC1	none
Cc1cccc(C)c1NC(=O)c1nnn(Cc2nc(-c3ccc(Cl)cc3)oc2C)c1C	Tgondii IFNg -122
Cc1ccc2c(C)c(C(=O)N3CCC4(CN(C)C(=O)O4)C3)oc2c1 (stereo not drawn)	none
COC(=O)c1ccc(C(=O)OC)c(NC(=O)C(C)C)c1	none
